The values below come from PubChem BioAssay AID624296 (National Center for Advancing Translational Sciences (NCATS), 2012).

The whole screen tested about 350,000 compounds, of which about 9,900 (2.8%) were called active. Inconclusive results (about 15%) are left out. The entries come from a sample that favours actives as a whole. Unmarked numbers belong to inactive results. Calls follow the shape of the dose curve; as a rule, active = well fitted activation curve with a large enough effect; inconclusive = small, poorly fitted or top-dose-only effect; inactive = no such curve, though single readings can be large or run the other way.
Potency is read from the fitted curve at half-maximal effect.

This test in a line: A quantitative high throughput screen for small molecules that induce DNA re-replication in MCF 10a normal breast cells. Also: nearly all actives have a fitted effect of over 50% in size. As to activity, positive = re-replication: % of control where 0% means no effect. As to conditions: MCF 10A DNA re-replication, Hoechst nuclear intensity, 48 h; series mostly up to 46.1 µM; activity, positive = re-replication: at the top concentration. An excerpt: H Molecular Libraries Probe Production Network [MLPCN]
NIH Chemical Genomics Center [NCGC]
Assay Provider: Melvin DePamphilis, NICHD, NIH
Eukaryotic cells normally restrict genome duplication to once per cell division. When this process is aberrant, DNA re-replication occurs when cells reinitiate DNA replication before the first round of replication is complete. DNA re-replication induces the DNA damage response, arrests cell proliferation, and triggers apoptosis. The cell cycle components cyclin A, Cdt-1, Cdc6 and geminin are critical regulators of this process and their misregulation results in DNA re-replication in normal and cancer cells. To identify compounds that induce re-replication in normal cells, an image-based assay was used to measure DNA content of nuclei, as detected by the fluorescent DNA binding dye, Hoechst. Cell nuclei were imaged by a fluorescence scanning plate imager and compounds that induce DNA re-replication were identified by the increase of nuclei with elevated fluorescence intensity
For screening, 250 cells in 5 uL/well were dispensed into black clear 1536-well plates (Aurora) using a solenoid-based dispenser. Following transfer of 23 nL compound or DMSO vehicle by a pin tool, the plates were incubated 48 hr at 37 C and 5% CO2. After addition of 1 uL/well Hoescht stain, the plates were incubated 40 min at 37 C, 5% CO2 and total intensity of fluorescent objects (nuclei) were enumerated by an Acumen Explorer Ex3 (TTP LabTech) fluorescence scanning plate imager (405 nm excitation, 500-530 nm emission).
Keywords: NIH Roadmap, MLPCN, MLI, MLSMR, qHTS, NCGC, DNA replication, cancer
As to `Cc1ccc(NC(=O)C(c2ccccc2)N2CCN(C(=O)c3ccco3)CC2)cc1` (configuration not stated), the “activity, positive = re-replication” value is -11.4%.

For `CC(C)(C)c1cnnn1-c1ccc([N+](=O)[O-])cc1`, the “activity, positive = re-replication” value is 17%. Consider `COc1cc(/C=N/Nc2ccc(C)cc2)cc(Br)c1O`, for which the Potency was 25.9 µM (active).

For `COC(=O)c1sc(-c2ccc(C(C)(C)C)cc2)cc1NC(=O)/C=C/C(=O)O`, the Potency is 16.4 µM (active). Consider `COC(=O)C1=C(C)OC(N)=C(C#N)C1c1cc(OC)ccc1OC` (configuration not stated), for which the “activity, positive = re-replication” value was -1.47%.

In the case of `Cc1ccc(NC(=O)c2cccc(S(=O)(=O)N3CCCc4ccccc43)c2)nc1`, the “activity, positive = re-replication” value is 15.6%. Still for that read-out and setting: to `Cc1ccc(S(=O)(=O)Oc2ccc(/C=N/NC(=O)c3ccncc3)cc2)cc1` belongs 11%; to `CCC(C)CCN1CCN=C1N(C)C` (configuration not stated), 23.5%. `COc1cc(C(=O)NCC2(c3ccccc3)CCCC2)ccc1OC(C)C`: the “activity, positive = re-replication” value is 15.2%. On the same count and under the same terms, to `O=C(N[C@H]1C/C=C\C(c2cccc(F)c2)N(Cc2ccccc2)C(=O)C1)OCC1c2ccccc2-c2ccccc21` (some centres not stated) belongs 24.7%; to `O=C(CCCCCCCC(=O)N1CCCCC1)N1CCCCC1`, 0.602%. Still for that read-out and setting: to `CCSc1nsc(NC(=O)Nc2ccccc2OC)n1` belongs 0.0049%; to `Cc1ccc(C(=O)Nc2ccccc2-c2ccccc2)cc1S(=O)(=O)Nc1ccccc1`, -0.658%. For the molecule `O=C(Nc1nc2ccc([N+](=O)[O-])cc2s1)c1ccc(S(=O)(=O)N2CCCc3ccccc32)cc1`, the Potency was 2.59 µM (active).

Regarding `CC(C)(C)c1ccc(/C=C/C(=O)Nc2ncccn2)cc1`, the “activity, positive = re-replication” value was 5.09%. As for `Cc1ccc(C2CC(=O)NC(SCC(=O)OCc3ccccc3)=C2C#N)o1` (configuration not stated), the Potency was 20.6 µM (active). For `COC(OC)c1ccnc(SCc2ccccc2Cl)n1`, the “activity, positive = re-replication” value is 2.9%. The same measure, in the same setting: to `Cc1cnc(NC(=O)CSc2nnc(-c3ccc(Cl)cc3Cl)n2N)s1` belongs -3.27%; to `CCN(CC)S(=O)(=O)c1cc(C(=O)Nc2cc(S(=O)(=O)N3CCOCC3)ccc2N2CCCC2)ccc1F`, -0.679%.

Turning to `C(#CCN1CCOCC1)CCCN1CCOCC1`, the “activity, positive = re-replication” value was -3.95%.

Regarding `CCCOC(=O)c1[nH]c2c(c1C)C(=O)CC(c1cccs1)C2` (configuration not stated), the Potency is 0.206 µM (active).

Turning to `Cc1ccc(C(=O)Nc2ccn(C)n2)cc1`, the “activity, positive = re-replication” value was -0.0546%. Still for that read-out and setting: the value for `O=C(CN1C(=O)NC2(CCCCC2)C1=O)N1CCN(C(=O)c2cccs2)CC1` was -2%. `CC(C)(C)OC(=O)C[C@@H]1C/C=C\C[C@@H](CC(=O)N[C@H](CO)Cc2ccccc2)C(=O)NC[C@@H](c2ccccc2)OC1=O`: the “activity, positive = re-replication” value was 0.345%. With `Cc1ccc(N2NC(=O)/C(=C/C=C/c3ccco3)C2=O)cc1C`, the Potency was 23.1 µM (active). With `COc1ccc(OC)c2c(N)c(C#N)c(C(F)(F)C(F)(F)F)nc12`, the “activity, positive = re-replication” value is 17.3%.

Regarding `CSCCC(NC(=O)COc1ccccc1)C(=O)N(C)CC(=O)Nc1ccc(C)cc1` (configuration not stated), the “activity, positive = re-replication” value was 1.63%. For the molecule `CCOC(=O)C1=C(c2ccc(OC)cc2)C(=O)c2ccccc2C1=O`, the Potency was 2.91 µM (active). Take `Cc1cccc(N(CC(=O)Nc2ccc(-c3nc4ccc(C)cc4s3)cc2)S(C)(=O)=O)c1`: the Potency is 14.6 µM (active).

On to `Cc1ccccc1SCC(=O)OCC(=O)N1CC(=O)Nc2ccccc21`, for which the “activity, positive = re-replication” value is -1.01%. On to `COc1ccc(C2CC(=O)Nc3cc(C)c(C)cc32)c(OC)c1OC` (configuration not stated), for which the “activity, positive = re-replication” value is 0.878%. Same read-out and setting: the value for `NC(=O)C1=C[C@@H](c2ccc3c(c2)OCO3)C[C@@H](OCCCCO)O1` was 4.84%; that for `CCCn1c(=O)c(-c2ccccc2)c(O)c2ccccc21` was 7.08%. Regarding `CC(Oc1ccc(Br)cc1)C(=O)NC1CCCCCC1` (configuration not stated), the “activity, positive = re-replication” value is -2.6%. Still for that read-out and setting: to `Cc1ccc(N2C(=O)N3[C@@H]4c5ccccc5OC[C@@H]4[C@@H](c4ccccc4)[C@@]3(C)C2=O)cc1` belongs 4.75%.

As to `O=C1CSC(=S)N1c1ccc(O)cc1`, the Potency was 16.4 µM (active). For the molecule `CCn1ccnc1CN(C)C(=O)c1cc(COc2ccc(Cl)cc2OC)on1`, the “activity, positive = re-replication” value is -7.68%. On the same count and under the same terms, the value for `CSc1nc(C)cc(SC(C(C)=O)C(=O)Nc2ccccc2)n1` (configuration not stated) was -0.661%. For `CSc1ncc(Sc2ccccc2)c(C(=O)O)n1`, the “activity, positive = re-replication” value was 0.656%. Turning to `Cc1cc(NC(=O)COc2ccccc2C#N)no1`, the “activity, positive = re-replication” value was -3.52%.

For `Oc1cccc(CCc2ccccn2)c1`, the “activity, positive = re-replication” value is -3.55%.

On to `C[C@]12CCC(=O)C=C1C=CC1C2CC[C@@]2(C)C1CC[C@@]21CCC(=O)O1` (some centres not stated), for which the “activity, positive = re-replication” value is -1.52%. On the same count and under the same terms, to `CCOC(=O)C1CCCN(C(=O)CSc2nnc3nc(C)cc(C)n23)C1` (configuration not stated) belongs -3.48%; to `O=C(NCCN1CCOCC1)c1cc(-c2cccs2)nc2ccccc12`, 6.61%.

For the molecule `CCCCn1c(=O)c(C(C)=O)c(O)c2ccccc21`, the “activity, positive = re-replication” value was 5.82%. On to `CNc1nc(=O)n(C2CCCO2)cc1C` (configuration not stated), for which the “activity, positive = re-replication” value was -4.08%.

Turning to `CCc1c(C)sc(NC(=O)/C=C/c2ccc3c(c2)OCO3)c1C(=O)OC`, the Potency is 5.8 µM (active).

For the molecule `CCOCCn1[nH]c2ccccc2c1=O`, the “activity, positive = re-replication” value was 13.8%. Take `O=C(COC(=O)c1cccnc1Cl)NC(=O)NC1CCCCC1`: the “activity, positive = re-replication” value was -3.4%. As to `COc1cccc2c1C(=O)c1c(O)c3c(c(O)c1C2=O)CC(O)(C(C)=NNC(=O)c1ccc(Cl)c(Cl)c1)CC3OC1CC(N)C(O)C(C)O1` (configuration not stated), the “activity, positive = re-replication” value is 1.42%. Regarding `O=C1C=C(c2ccc(Cl)cc2)C(=O)N1Nc1ccccc1`, the Potency is 5.8 µM (active). For `O=C(CN1C(=O)NC2(CCCCCC2)C1=O)NCc1ccc(F)cc1`, the “activity, positive = re-replication” value was -0.62%.
